# Sampled rows, rich in hits. Any-hit rate of the full collection: about 9.2%.
# FLuc counter: counter-screen for miR-21 project: firefly luciferase inhibitors or activators; purified FLuc, Km substrates, luminescence inhibition; Potency, µM (top dose mostly 57.5 µM), for inactives: top-dose activity change, negative = inhibition, hits mostly inhibitors; actives 6.9% (n = 360,000);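 note: plate controls were vehicle for no effect and reference inhibitor for full effect; nearly all actives have a fitted effect of over 55% in size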
# Target sequence (P08659 whole entry, looked up): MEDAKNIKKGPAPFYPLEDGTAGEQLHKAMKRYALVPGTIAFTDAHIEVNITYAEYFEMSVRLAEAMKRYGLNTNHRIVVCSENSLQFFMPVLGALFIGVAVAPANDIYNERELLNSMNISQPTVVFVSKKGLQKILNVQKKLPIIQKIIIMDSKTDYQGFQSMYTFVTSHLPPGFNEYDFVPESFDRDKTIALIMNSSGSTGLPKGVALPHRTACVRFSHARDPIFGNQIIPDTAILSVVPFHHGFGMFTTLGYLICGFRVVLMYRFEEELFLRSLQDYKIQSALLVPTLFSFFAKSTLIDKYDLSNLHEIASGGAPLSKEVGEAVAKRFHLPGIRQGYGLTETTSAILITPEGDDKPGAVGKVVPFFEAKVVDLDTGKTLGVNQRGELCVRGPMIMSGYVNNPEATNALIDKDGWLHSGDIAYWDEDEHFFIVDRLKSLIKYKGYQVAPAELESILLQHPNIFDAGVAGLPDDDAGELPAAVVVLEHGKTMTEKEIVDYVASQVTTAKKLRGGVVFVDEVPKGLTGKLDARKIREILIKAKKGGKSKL
#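 Purified P. pyralis luciferase (10nM final) with 10uM D-luciferin and 10uM ATP (Km levels) in 50mM Tris acetate pH 7.5, 10mM Mg acetate, 0.01% Tween-20, 0.05% BSA; qHTS 6-point titration, ~60 µM downward; luminescence read.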
# Rab9 prom act: activates the Rab9 promoter; AID 485297; Huh7 Rab9 promoter-luciferase reporter, luminescence, 24 h; Potency, µM (doses to about 9.22 µM), inactives show at the top dose activation, negative = inhibition, actives largely listed as activators; actives 2.8% (n = 320,000); note: % of control where 0% means no effect; nearly all actives have a fitted effect of over 60% in size
#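 Quantitative HTS format; Huh7 Rab9-luciferase reporter cells (1500/well) receive compound 2 h post-plating, incubate 24 h at 37 °C, then get luciferase reagent for 10 min before luminescence reading.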
# NPC1 prom act: activators of NPC1 promoter; AID 485313; actives 2.4% (n = 320,000); Potency, µM (doses to about 9.22 µM), inactives show at the highest dose activation, most hits filed as activators; Huh7 NPC1 promoter luciferase reporter, 24 h; note: % of control where 0% means no effect; nearly all actives have a fitted effect of over 60% in size
#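 Stable NPC1-promoter luciferase Huh7 line; cpd (DMSO) 24 h, 37 °C, 5% CO2; Amplite luciferase reagent 10 min RT; luminescence readout. qHTS format.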
# SMN2 splice up: SMN2 splice variant enhancement; HEK293 SMN2-luciferase splicing reporter, luminescence, 30-36 h; Potency, µM (doses to about 46.1 µM), inactives show top-dose activity change, positive = activation, usual class: activators; actives 2.8% (n = 210,000); note: % of control where 0% means no effect; nearly all actives have a fitted effect of over 55% in size
#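 HEK293 cells carry an SMN2 minigene-luciferase reporter in which exon 7 inclusion puts luciferase in frame. Cells were seeded at 2000 cells/well, attached for 10-12 hours, then exposed to compounds for 30-36 hours at 37C before ONE-Glo luminescence.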
# ELG1 repair inh: ELG1-dependent DNA repair inhibition. AID 504467. actives 2.3% (n = 330,000). HEK293T ELG1-luciferase reporter, luminescence, 16 h; DNA damage induced by 5-fluorouridine. Potency, µM (series often up to 46.1 µM), for inactives: at the top dose activity change, negative = inhibition, most hits filed as inhibitors; note: % is set by controls: 0 for no effect and ±100 for the full control effect; nearly all actives have a fitted effect of over 55% in size
#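 HEK293T cells expressing luciferase-tagged ELG1 (2,000/well) received 5-Fluorouridine plus compound or DMSO for 16 hr at 37 °C. Luciferase was read by ONE-Glo luminescence after 30 min at room temperature.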
# ELG1 genotoxic: genotoxicity induction in ELG1-luciferase HEK293T cells; HEK293T ELG1-luciferase reporter, luminescence, 16 h; Potency, µM (top dose mostly 46 µM), for the others: at the highest dose activity change, positive = activation, usual class: activators; actives 1.3% (n = 330,000); AID 504466; note: % of control where 0% means no effect; nearly all actives have a fitted effect of over 60% in size
#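 Luminescence read-out: rising ELG1-luciferase signal, reflecting elevated ELG1 protein under genetic stress, flags genotoxic compounds. Cells were treated for 16 hr at 37 °C before ONE-Glo detection.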
# The depositor's hits bear a star; ? = inconclusive; . = no result given; [ ] = another dose, or the depositor's remark. Calls come from the whole dose curve; as a rule, active = well fitted curve in the direction sought with a large enough effect; inconclusive = small, poorly fitted or top-dose-only effect, or another doubt; inactive = no such curve, though single readings can be large; an effect the other way counts as inactive or inconclusive. Potency is the fitted concentration of half-maximal effect.
SMILES,FLuc counter,Rab9 prom act,NPC1 prom act,SMN2 splice up,ELG1 repair inh,ELG1 genotoxic
CCOc1ccc(-c2cc(C(=O)NCCCN3CCOCC3)c3ccccc3n2)cc1,8.49µM*,1.0%,14.6%,.,16.7%,2.2%
COc1cc(/C=C/C(=O)Nc2ccc(OC)c(S(=O)(=O)N3CCOCC3)c2)ccc1OC(F)F,.,.,.,.,10.3µM*,-13.0%
Cc1noc(C)c1S(=O)(=O)N1CCC(C(=O)N2CCN(c3ccccc3Cl)CC2)CC1,1.6%,-6.5%,-3.6%,-53.3%,?,-17.2%
O=C(COC(=O)c1ccncc1)Nc1cccc2ccccc12,.,.,.,.,0.0%,0.4%
COc1ccccc1-c1nc(COc2ccc(Cl)cc2Cl)no1,8.49µM*,3.98µM*,3.55µM*,.,?,?
O=C(c1cc(COc2ccc(F)c(F)c2)on1)N1CCSCC1,16.9µM*,?,?,.,?,?
O=C(C1CC1)N1CCN(c2ccc([N+](=O)[O-])cc2-n2cccc2)CC1,-0.5%,3.4%,-2.6%,.,?,-11.4%
Cc1ccc(-c2nc(NC(=O)CSc3nnc(C)s3)ns2)cc1,19µM*,-6.8%,8.1%,5.8%,?,3.5%
CCOc1ccccc1NC(=O)CCCc1nc(-c2ccccc2Cl)no1,-10.7%,.,.,6.8%,.,.
Cc1nc2cc(-c3cccc(Cl)c3)nn2c(N2CCN(C(=O)c3ccco3)CC2)c1C,16.9µM*,2.5%,-2.2%,-4.6%,?,-0.5%
Cc1ccc(OCC(=O)Nc2nonc2-c2ccc(Br)cc2)cc1C,-9.6%,.,.,.,.,.
CC(C)C(=O)N1CCC(c2nc(-c3ccc(S(=O)(=O)N4CCN(C)CC4)cc3)no2)CC1,-6.3%,-7.0%,-8.8%,-32.3%,-8.5%,-1.7%
O=C(NCCc1ccccc1)c1cc(-c2ccc(Br)cc2)on1,-6.8%,.,.,-7.2%,.,.
O=C(CSc1n[nH]c(-c2ccccn2)n1)Nc1cccc(Cl)c1,?,-40.2%,-34.8%,.,25.9µM*,-5.8%
Cc1ccc(C)c2[nH]c(=O)c(CN(CC3CCCO3)C(=O)NC3CCCCC3)cc12 (stereo unspecified),-1.1%,-5.1%,-3.9%,25.0%,8.2µM*,-1.8%
COc1ccc(C(=O)Nc2ccccc2C(=O)NC(C)C)cc1OC,-6.5%,0.5%,6.1%,-5.1%,18.4µM*,-2.4%
COCCn1c(SCC(=O)NNC(=O)c2ccccc2)nc2ccccc21,.,.,.,.,15.4%,-1.4%
O=C(NC12CC3CC(CC(C3)C1)C2)c1cccc([N+](=O)[O-])c1,-11.3%,3.5%,1.6%,.,-7.9%,-2.6%
N#C/C(=C\c1cc2ccccc2nc1N1CCCCC1)C(N)=O,-1.0%,3.8%,-1.4%,0.6%,-9.4%,1.7%
Cc1ccc(NC(=O)N2CCC(CN3CCCCCC3)CC2)c(Cl)c1,2.3%,.,.,.,.,.
O=C(NCC1CCCO1)c1ccccc1-c1nc(-c2ccc(Cl)cc2)no1 (stereo unspecified),15.1µM*,-5.7%,3.2%,-4.3%,?,-7.0%
CCOC(=O)Cc1c(C(=O)OCC)nnc2c(-c3ccccc3)c(C)nn12,-18.4%,.,.,-1.8%,.,.
Cc1ccc(-c2csc(N(CCCN3CCOCC3)C(=O)c3ccco3)n2)cc1,1.7%,0.4%,-7.2%,-41.2%,?,-8.3%
O=C(O)CS(=O)(=O)c1ccc(C(F)(F)F)cn1,-0.5%,-0.7%,-5.8%,7.4%,-1.7%,-0.4%
O=C(NC(=O)N1CCN(c2ccccc2)CC1)c1ccc(Cl)cc1,26.9µM*,20.4%,0.9%,12.6µM*,?,?
SMILES,FLuc counter,Rab9 prom act,NPC1 prom act,SMN2 splice up,ELG1 repair inh,ELG1 genotoxic
COc1ccc(-c2nn(-c3ccccc3)cc2/C=C/C(=O)OCC(=O)Nc2ccccc2C#N)cc1,-3.4%,-23.9%,-6.4%,-0.7%,5.8%,?
CC1CCCN(CCOc2ccc3ccccc3c2Br)C1 (stereo unspecified),26.9µM*,21.8%,14.4%,-10.8%,22.9%,13.8%
C=CCn1c(C)cc(C(=O)CN2C(=O)NC3(CCCc4ccccc43)C2=O)c1C (stereo unspecified),19µM*,11.8%,0.1%,4.1%,?,2.9%
CCOC(=O)C1(CCc2ccccc2)CCN(C(=O)Cc2nonc2C)CC1,19µM*,?,-0.6%,2.6%,?,11.9%
O=C(Nc1ccccc1Cl)N1CCC2(CC1)Oc1ccccc1C(=O)N2Cc1ccc(F)cc1,-7.3%,.,.,.,.,.
CC1CCN(C(=O)CSc2nc3c(c(=O)n2C)SC(C)C3)CC1 (stereo unspecified),0.4%,5.2%[1.84 µM],-0.4%,.,-1.5%,0.4%
COc1ccc(-n2nnnc2SCc2nc3ccccc3s2)cc1,10.7µM*,?,13.5%,-5.8%,?,16.4µM*
O=C(Nc1ccc(SC(F)F)cc1)c1ccc(F)cc1,8.49µM*,1.26µM*,2.24µM*,11.2µM*,?,?
COc1ccc(-c2noc(C3CCCN(C(=O)c4ccccc4)C3)n2)cc1 (stereo unspecified),19µM*,-4.6%,0.1%,.,-19.8%,-0.1%
CCCCN(C)C(=O)c1cc2cc3cc(OC)ccc3nc2o1,13.5µM*,3.55µM*,?,?,?,-2.0%
COc1ccc(C2CC(c3ccc(Cl)cc3)=NN2c2ccc(S(N)(=O)=O)cc2)cc1 (stereo unspecified),.,.,.,.,-0.2%,-7.9%
O=C(NCc1ccccc1Cl)c1ccc(Cn2c(SCc3ccccc3)nc3cccnc32)cc1,5.36µM*,.,.,.,.,.
COc1cccc(C(=O)Nc2cc(NC(=O)c3cccs3)ccc2C)c1,12µM*,2.4%,3.8%,.,?,-13.8%
O=C(NC(=S)N1CCN(c2ccccc2)CC1)c1ccc(S(=O)(=O)N2CCOCC2)cc1,-0.2%,-12.2%,-4.0%,.,18.3µM*,-5.0%
CCC(=O)N1CCN(c2ccc(NC(=O)c3ccco3)cc2Cl)CC1,-16.5%,24.1%,14.4%,.,?,0.8%
CCC(CC)C(=O)Nc1cccc(C(=O)Nc2ccc3c(c2)OCO3)c1,?,18.5%,27.0%,8.91µM*,?,11.2%
Cc1[nH]c2ccccc2c1C(=O)NS(=O)(=O)Nc1ccc(Cl)cc1,?,2.9%,-5.0%,3.0%,2.0%,1.3%
COc1ccc(OC)c(CCNC(=O)CCCc2nnc3n(C)c(=O)c4sccc4n23)c1,0.4%,0.8%,-9.0%,2.4%,-5.0%,-0.6%
O=C(O)c1ccc2c(c1)C(=O)N(CCC1=CCCCC1)C2=O,-8.0%,-8.7%,-0.1%,2.1%,6.2%,-2.3%
CCN(C(=O)c1cnc(N2CCOCC2)c2ccccc12)c1cc(C)ccc1C,-1.5%,.,.,.,.,.
CN1C(=O)c2ccc(NC(=O)c3ccc(Cl)cc3Cl)cc2C1=O,?,5.0%,3.5%,.,?,9.2%
CCN(CC)c1ccc(NC2=C(Cl)C(=O)c3ccccc3C2=O)cc1,12µM*,-35.0%,-37.7%,-109.3%,?,2.91µM*
O=C(O)/C=C/c1cn(-c2ccccc2)nc1-c1ccc(-c2ccc([N+](=O)[O-])cc2)o1,9.53µM*,-0.8%,-2.9%,.,-12.3%,0.2%
Cc1ccccc1NC(=O)CSc1nnc(-c2ccccn2)o1,-4.2%,?,29.2%,.,0.0%,7.8%
Cc1c(C(=O)NCCC2=CCCCC2)oc2ccc(S(=O)(=O)N3CCOCC3)cc12,?,0.2%,0.9%,-40.4%,16.4µM*,-13.4%
COc1cccc(/C=N/NC(=O)c2cccs2)c1,5.36µM*,2.82µM*,?,.,?,20.6µM*
O=c1nc(Nc2ccc(OCc3ccccc3)cc2)sc2ncccc12,-1.7%,12.8%,-2.4%,3.55µM*,?,-3.2%
